# Measured values published in PubChem BioAssay AID1508600 (Functional Genomics Laboratory (NCATS/FGL), 2020).
# Hit rate of the full screen: of about 53,000 sequences, about 3,700 (7%) were called active.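 Rule for the calls: active = gene knockdowns whose robust z-score for IL-1 alpha signal is at least 2 or at most -2, so actives lie on both sides; inactive = the rest.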 The sample as a whole holds a higher share of actives than the screen did.
# Assay: Components of the Cytosolic LPS Sensing Pathway: Gene Identification via Genome-wide siRNA Screen;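 note: robust z of the log signal after scaling to non-targeting control siRNA wells of the plate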
# Conditions: RAW264.7 macrophages, IL-1a HTRF, actives lie on both sides, screened at 100 nM (by protocol), cells primed 5 h with Pam3CSK4 first
# Procedure, shortened: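 Using IL-1a HTRF as read-out, the screen measured release from RAW264.7 cells after 48h siRNA knockdown (100 nM), 5 h Pam3CSK4 priming and 24 h cytosolic LipidA. Values were expressed relative to negative-control wells as robust z-scores.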
row,Sequence,z-score
1,CCAAGUGGUACGACCAUGATT against Gcnt3,1.3 (inactive)
2,GGAAGAUGAACUUCGUACCTT against Slc4a2,-0.438 (inactive)
3,GGAGCUACACACAUAGGAATT against Clec2h,0.891 (inactive)
4,GGCAGAGCCAGAAAAAUUGTT against Slc30a1,0.306 (inactive)
5,GGUCCAGAGAAUGUUAUUATT against Spinkl,0.263 (inactive)
6,GGAAACACCAUGAAGAUGATT against Atpif1,-0.0257 (inactive)
7,CGUAGACUCCAAGCUCAAUTT against Ddx54,-1.31 (inactive)
8,GGUGUGUGAAAUCACUCACTT against Oxnad1,0.303 (inactive)
9,GCUGCUUUCUUUGGAGGACTT against Olfr484,2.27 (active)
10,GGAAGAUGGAGAUCAGACGTT against Foxd4,-0.498 (inactive)
11,GCAUUGUGCUGAUGUGCGGTT against Ap1ar,3.01 (active)
12,GGCAGCGAAAGUUUUCAAGTT against Pcdhga12,0.721 (inactive)
13,GGCUUUGUGGACUUAAUUATT against Cyb5r2,-1 (inactive)
14,GGGAUGUUUAGGUCACCUUTT against 4933434M16Rik,-2.35 (active)
15,GCAGUAGCGACGAAGGAUGTT against Rnf113a2,-2.12 (active)
16,CCUUUUUCGAAAAAUCAGGTT against Lyst,-0.39 (inactive)
17,UCGGCCAUGUAGUAUGGGATT against Xlr3a,0.42 (inactive)
18,GGGAUCAGGCCAUUUCCAUTT against Vav2,2.26 (active)
19,GGAGUCUUGUAAUGAGCUUTT against Zfp54,0.898 (inactive)
20,GCGACAAUAUGAGUCACCUTT against Fsd1,-2.07 (active)
21,GGCUAAGCUGAAGAAGCACTT against Fam219b,-0.326 (inactive)
22,GACCAAAGCACUGACUAUGTT against Lyz2,-0.184 (inactive)
23,CCUUUUAGCUCUGUGUAUUTT against Gldc,-0.0983 (inactive)
24,CCUUUAUUUCUGUGAAUCUTT against Olfr1467,0.631 (inactive)
25,GCCUGUGGUAGGAUACUAUTT against Denr,-0.964 (inactive)
26,GGCAACCAUAGACGAUGAATT against Rerg,-2.38 (active)
27,GCAGAAGUUCAUUUUCCUATT against Olfr145,0.969 (inactive)

row,Sequence,z-score
1,GGGCCACAUGUGUUCACUATT against Shisa5,-2.35 (active)
2,GCGAAGAGUGAUUGAUCCATT against Myh1,-0.773 (inactive)
3,GCUCUACCUCAGAUAAAGGTT against Banf2,-2.45 (active)
4,GGAUCUUCUUCUAUCAGUCTT against Ncf4,0.487 (inactive)
5,GGACUUUAAAUGCAAUAUCTT against Trps1,-0.567 (inactive)
6,CAGUUUUUGGUCUCUAUCUTT against Olfr113,2.27 (active)
7,CCUGGCAGUAAAAGAUUGCTT against Ndst3,0.836 (inactive)
8,GCUGAGGCAUAAAAACGAGTT against Atad3a,-0.643 (inactive)
9,GGGAACUGUUCCAUCUUGCTT against Olfr606,0.979 (inactive)
10,GUUUUGGAUUCCUCUGUCATT against Olfr1097,-1.69 (inactive)
11,GGACUGUGGCACAGAGAAATT against Hgfac,-0.116 (inactive)
12,GGAGCAUUGCUCUUCUUCATT against Get4,-0.073 (inactive)
13,GGCAAGGUCAAGGACACCATT against Tcp11,-0.77 (inactive)
14,GGUGGACUACUCACGAUUCTT against Kcnj4,0.867 (inactive)
15,GGAGAAGAACAGAACAUGATT against Igf2,2.36 (active)
16,GGUCCUUAACCGCUAUGCATT against Esrp2,0.294 (inactive)
17,CCAUGGCUUACGAGAGACATT against Mavs,-0.884 (inactive)
18,GGAGCUUACAUGGUCCCUATT against Prss37,-0.238 (inactive)
19,GCCCAUGUUUGUGAGGGUUTT against Fem1al,-0.0893 (inactive)
20,GGACUCUUUUGGACCUAAGTT against Hilpda,-1.24 (inactive)
21,UCAUAGCAGAGAUUAGAAUTT against Hsfy2,-0.951 (inactive)
22,CCUGUGAAAGAUGCUUAUATT against Capn7,-1.65 (inactive)
23,GGACCAAGAACCAGCAAUGTT against Defb6,-0.69 (inactive)
24,GCUAACAAAUGUCAGCAUGTT against Popdc3,0.319 (inactive)
25,CCGAGGAGAACACUUGUAGTT against Opn4,-2.54 (active)
26,CCACUUGUAGACUUGAUUUTT against Jag1,0.618 (inactive)
27,GGAACUAUAUACGAUGAUGTT against Usp8,-0.316 (inactive)
